From PubChem BioAssay
Activity calls are given as the source filed them.

What was measured:
[1] = test system: Plasmodium falciparum Sir2 (PF13_0152, Sir2A); test: Plasmodium falciparum Sir2A binding compounds – biochemical, small-molecule microarray, 635 nm fluorescence, primary screen (AID 1098); settings: fluorescence 635 nm, higher = more signal;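 also: score merges spot fluorescence intensity with its signal-to-noise ratio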
[2] = probe aDKK1 binding to arrayed compounds – biochemical, biotinylated probe, 635/667 nm fluorescence, primary screen (AID 1099); settings: small-molecule microarray, higher = more signal;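 also: score merges 667nm spot fluorescence with signal to noise across triplicate slides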
[3] = probe aCHRDL2 binding to arrayed compounds – biochemical, biotinylated probe, 635/667 nm fluorescence, primary screen (AID 1100); settings: small-molecule microarray, higher = more signal
[4] = change in splice reporter luminescence, either direction, cell-based, HEK293, spliceosome inhibition project, primary screen (AID 1101); settings: HEK293 splicing luciferase reporter, 24 h, higher = more signal, called active from +8 up or from −8 down;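 also: HEK293 cells carrying a splicing-competent luciferase reporter gene; test concentration not given here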
[5] = molecular target: Fibroblast growth factor 10 (Homo sapiens) (UniProt O15520); test: compounds binding fibroblast growth factor 10 – biochemical, small-molecule microarray, 635 nm fluorescence, primary screen (AID 1102); settings: FGF10 binding, fluorescence 635 nm, higher = more signal
[6] = test system: glycogen synthase kinase-3 (GSK3A per assay name; protocol says GSK3B); test: compounds binding glycogen synthase kinase-3 – biochemical, small-molecule microarray, 635 nm fluorescence, GSK3A, primary screen (AID 1103); settings: fluorescence 635 nm, higher = more signal; also: the record names both GSK3A and GSK3B
[7] = molecular target: Epidermal growth factor receptor (Homo sapiens) (UniProt P00533); test: compounds binding epidermal growth factor receptor – biochemical, small-molecule microarray, 635 nm fluorescence, primary screen (AID 1104); settings: EGFR binding, higher = more signal;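 also: score merges 667 nm emission intensity with spot signal to noise over triplicate slides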
[8] = molecular target: Follistatin-related protein 3 (Homo sapiens) (UniProt O95633); test: compounds binding follistatin-related protein 3 – biochemical, small-molecule microarray, 635 nm fluorescence, primary screen (AID 1105); settings: FSTL3 binding, higher = more signal;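 also: score merges emission near 667 nm and signal to noise per printed spot across three slides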
[9] = molecular target: Dickkopf-related protein 1 (Homo sapiens) (UniProt O94907); test: small molecules binding DKK1 protein – biochemical, small-molecule microarray, 635 nm fluorescence scan, primary screen (AID 1106); settings: higher = more signal;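 also: score merges emission near 667 nm with signal to noise over three replicate slides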
[10] = test system: Inhibin beta A chain (activin A); test: small molecules binding activin A – biochemical, small-molecule microarray, 635 nm fluorescence scan, primary screen (AID 1107); settings: INHBA, higher = more signal;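 also: mouse activin A protein probed at 4.33 µg/mL on printed slides; score merges bound-protein fluorescence near 667 nm with spot signal-to-noise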
[11] = test system: Human papillomavirus type 1a protein E7 (residues 44-93); test: small molecules binding HPV E7 44-93 – biochemical, small-molecule microarray, residues 44-93, 635 nm fluorescence, primary screen (AID 1108); settings: fluorescence 635 nm, higher = more signal;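 also: E7 fragment applied at 1 µg/mL in TBST for 1 h at 4 C; score combines spot fluorescence with its signal to noise ratio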
[12] = hepatitis C replication reporter changes, two-sided – Huh7 cells, luciferase reporter, HCV replication inhibitor project, primary screen (AID 1109); settings: Huh7 HCV replicon luciferase reporter, 48 h; higher = more signal;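 also: huh7 hepatoma cells harbouring a luciferase neomycin HCV replicon reporter; luciferase luminescence as measure of HCV replicon replication; test concentration not given here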
[13] = molecular target: Left-right determination factor 2 (Homo sapiens) (UniProt O00292); test: small molecules binding LEFTY2 protein – biochemical, small-molecule microarray, 635 nm fluorescence scan, primary screen (AID 1110); settings: higher = more signal
[14] = molecular target: Calmodulin-1 (Homo sapiens) (UniProt P0DP23); test: small molecules binding calmodulin-1 with EGTA – biochemical, small-molecule microarray, Cy5-labelled CALM1, profiling panel (AID 1111); settings: Cy5-CALM1 binding fluorescence, higher = more signal;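 also: labelled calmodulin applied in Tris saline Tween buffer holding calcium plus EGTA and DTT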
[15] = molecular target: Calmodulin-1 (Homo sapiens) (UniProt P0DP23); test: small molecules binding Ca-loaded calmodulin-1 – biochemical, small-molecule microarray, Cy5-labelled CALM1, plus calcium, artefact control for SMM control-protein annotation, profiling panel (AID 1112); settings: Cy5-CALM1 binding fluorescence, higher = more signal;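 also: score merges spot fluorescence with signal to noise from triplicate slides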
[16] = probe aWnt5a binding to arrayed compounds – biochemical, biotinylated probe, 635/667 nm fluorescence, primary screen (AID 1113); settings: small-molecule microarray, higher = more signal;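 also: score merges 667 nm fluorescence intensity with signal-to-noise per printed feature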
[17] = probe aShh binding to arrayed compounds – biochemical, biotinylated probe, 635/667 nm fluorescence, primary screen (AID 1114); settings: small-molecule microarray, higher = more signal;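 also: probe is biotin-labelled aShh protein from a stem cell growth factor screen; measures binding of labelled protein to compounds printed on the slide; score merges feature fluorescence at 667 nm with signal-to-noise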
[18] = probe aNog binding to arrayed compounds – biochemical, biotinylated probe, 635/667 nm fluorescence, primary screen (AID 1115); settings: small-molecule microarray, higher = more signal;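 also: probe is biotinylated aNog protein used at 0.15 µg/mL for 1 h at 4 C; z-score combines 667 nm fluorescence of each spot with its signal to noise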
[19] = molecular target: Torsin-1A-interacting protein 1 (Homo sapiens) (UniProt Q5JTV8); test: compound microarray binding of lysate hLAP1 – cell lysate, small-molecule microarray, COS7 lysate, 635/667 nm fluorescence, primary screen (AID 1116); settings: 635 nm fluorescence, higher = more signal
[20] = molecular target: Alpha-bungarotoxin (Bungarus multicinctus) (UniProt P60615); test: compounds binding labelled alpha-BTX control protein – biochemical, small-molecule microarray, Alexa647 label, 635/667 nm fluorescence, artefact control for SMM control protein annotation, profiling panel (AID 1117); settings: alpha-BTX-A647 binding fluorescence, higher = more signal
Chain of Alpha-bungarotoxin (Bungarus multicinctus) (P60615 whole entry, looked up): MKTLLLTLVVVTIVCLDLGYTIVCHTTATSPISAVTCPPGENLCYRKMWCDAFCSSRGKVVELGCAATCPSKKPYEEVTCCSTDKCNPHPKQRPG

Chain of Epidermal growth factor receptor (Homo sapiens) (P00533 whole entry, looked up): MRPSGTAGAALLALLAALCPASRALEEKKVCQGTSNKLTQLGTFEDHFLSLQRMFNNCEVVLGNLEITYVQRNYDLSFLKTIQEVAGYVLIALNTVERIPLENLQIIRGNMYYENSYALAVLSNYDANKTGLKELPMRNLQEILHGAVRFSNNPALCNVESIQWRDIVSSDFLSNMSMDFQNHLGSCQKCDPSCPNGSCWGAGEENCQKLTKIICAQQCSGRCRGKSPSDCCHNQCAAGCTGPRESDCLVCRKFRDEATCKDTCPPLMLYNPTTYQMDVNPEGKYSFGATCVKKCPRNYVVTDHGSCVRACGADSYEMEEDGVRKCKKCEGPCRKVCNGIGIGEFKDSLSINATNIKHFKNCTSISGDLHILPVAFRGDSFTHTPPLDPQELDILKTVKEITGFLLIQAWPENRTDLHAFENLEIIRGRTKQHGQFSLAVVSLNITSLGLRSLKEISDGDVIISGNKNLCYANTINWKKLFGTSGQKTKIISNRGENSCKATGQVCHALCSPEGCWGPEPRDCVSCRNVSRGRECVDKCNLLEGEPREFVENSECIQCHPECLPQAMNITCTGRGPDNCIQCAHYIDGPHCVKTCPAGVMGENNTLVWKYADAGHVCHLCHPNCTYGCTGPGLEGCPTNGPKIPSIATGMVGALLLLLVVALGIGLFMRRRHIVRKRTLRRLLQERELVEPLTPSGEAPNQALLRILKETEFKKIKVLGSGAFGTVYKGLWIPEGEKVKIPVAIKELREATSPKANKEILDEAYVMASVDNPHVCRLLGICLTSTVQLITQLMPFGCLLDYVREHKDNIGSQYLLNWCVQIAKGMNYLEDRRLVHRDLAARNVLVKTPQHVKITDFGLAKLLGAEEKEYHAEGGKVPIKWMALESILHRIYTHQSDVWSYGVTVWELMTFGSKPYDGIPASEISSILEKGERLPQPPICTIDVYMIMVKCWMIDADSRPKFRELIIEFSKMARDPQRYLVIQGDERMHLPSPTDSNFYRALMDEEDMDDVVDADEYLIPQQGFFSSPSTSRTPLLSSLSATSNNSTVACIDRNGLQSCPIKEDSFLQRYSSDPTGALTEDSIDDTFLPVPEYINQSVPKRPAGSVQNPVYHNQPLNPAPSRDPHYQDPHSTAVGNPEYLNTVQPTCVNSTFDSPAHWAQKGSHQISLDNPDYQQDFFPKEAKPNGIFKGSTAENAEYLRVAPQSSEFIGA
Chain of Torsin-1A-interacting protein 1 (Homo sapiens) (Q5JTV8 whole entry, looked up): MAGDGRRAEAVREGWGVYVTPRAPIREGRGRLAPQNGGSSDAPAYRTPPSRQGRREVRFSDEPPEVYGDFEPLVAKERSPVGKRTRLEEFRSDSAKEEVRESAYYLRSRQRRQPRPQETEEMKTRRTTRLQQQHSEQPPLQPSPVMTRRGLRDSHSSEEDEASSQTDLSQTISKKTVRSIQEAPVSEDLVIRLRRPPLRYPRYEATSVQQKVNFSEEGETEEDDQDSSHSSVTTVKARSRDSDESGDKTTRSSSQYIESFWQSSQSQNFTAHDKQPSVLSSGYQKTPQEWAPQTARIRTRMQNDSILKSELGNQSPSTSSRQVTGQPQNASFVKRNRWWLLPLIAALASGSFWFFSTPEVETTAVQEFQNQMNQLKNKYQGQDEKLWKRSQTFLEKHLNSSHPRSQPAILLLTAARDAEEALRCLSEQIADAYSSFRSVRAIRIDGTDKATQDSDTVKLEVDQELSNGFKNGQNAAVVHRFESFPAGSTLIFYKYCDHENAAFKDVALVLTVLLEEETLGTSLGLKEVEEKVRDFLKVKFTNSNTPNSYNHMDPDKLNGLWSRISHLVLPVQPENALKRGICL
Chain of Follistatin-related protein 3 (Homo sapiens) (O95633 whole entry, looked up): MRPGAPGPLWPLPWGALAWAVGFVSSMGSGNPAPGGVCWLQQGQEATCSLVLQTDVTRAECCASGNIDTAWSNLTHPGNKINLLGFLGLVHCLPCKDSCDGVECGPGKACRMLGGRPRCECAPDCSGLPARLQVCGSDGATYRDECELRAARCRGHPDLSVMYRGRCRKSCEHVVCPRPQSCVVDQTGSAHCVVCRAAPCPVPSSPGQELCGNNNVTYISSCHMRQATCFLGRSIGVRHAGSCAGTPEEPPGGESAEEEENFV
Chain of Fibroblast growth factor 10 (Homo sapiens) (O15520 whole entry, looked up): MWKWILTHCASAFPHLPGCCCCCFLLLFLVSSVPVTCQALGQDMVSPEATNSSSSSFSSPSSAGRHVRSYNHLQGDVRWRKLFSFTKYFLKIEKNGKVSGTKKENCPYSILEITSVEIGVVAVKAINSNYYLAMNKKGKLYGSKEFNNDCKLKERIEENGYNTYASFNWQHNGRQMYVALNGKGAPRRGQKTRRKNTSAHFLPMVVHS
Chain of Left-right determination factor 2 (Homo sapiens) (O00292 whole entry, looked up): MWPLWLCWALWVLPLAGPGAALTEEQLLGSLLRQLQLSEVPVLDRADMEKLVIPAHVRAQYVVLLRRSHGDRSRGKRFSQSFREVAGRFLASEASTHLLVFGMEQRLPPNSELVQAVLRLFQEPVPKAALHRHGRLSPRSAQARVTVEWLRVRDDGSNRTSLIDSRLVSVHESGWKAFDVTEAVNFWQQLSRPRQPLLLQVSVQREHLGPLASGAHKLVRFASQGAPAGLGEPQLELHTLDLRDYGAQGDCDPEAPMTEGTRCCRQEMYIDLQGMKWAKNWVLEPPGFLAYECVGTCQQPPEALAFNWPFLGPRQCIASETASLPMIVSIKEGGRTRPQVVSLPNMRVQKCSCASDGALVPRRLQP
Chain of Dickkopf-related protein 1 (Homo sapiens) (O94907 whole entry, looked up): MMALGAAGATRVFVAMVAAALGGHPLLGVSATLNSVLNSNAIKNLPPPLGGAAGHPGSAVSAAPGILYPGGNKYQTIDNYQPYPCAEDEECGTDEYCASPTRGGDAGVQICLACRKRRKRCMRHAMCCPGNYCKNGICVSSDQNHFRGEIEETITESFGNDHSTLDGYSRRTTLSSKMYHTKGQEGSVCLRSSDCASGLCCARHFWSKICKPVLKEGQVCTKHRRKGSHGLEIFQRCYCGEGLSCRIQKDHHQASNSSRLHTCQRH

SMILES | composite z-score [1] | composite z-score [2] | composite z-score [3] | z-score [4] | composite z-score [5] | composite z-score [6] | composite z-score [7] | composite z-score [8] | composite z-score [9] | composite z-score [10] | composite z-score [11] | z-score [12] | composite z-score [13] | composite z-score [14] | composite z-score [15] | composite z-score [16] | composite z-score [17] | composite z-score [18] | composite z-score [19] | composite z-score [20]
COc1cc2c(cc1OC)CN(C(=O)[C@H]1[C@@H]3C(=O)O[C@@H](c4ccccc4)[C@@H](c4ccccc4)N3[C@@H](c3ccc(O)cc3)[C@]13C(=O)Nc1ccc(C#CCNC(N)=O)cc13)CC2 | 1.11 | -0.0741 | 0.0306 | -0.996 (inactive) | 1.11 | -0.294 | -0.0357 | 0.903 | 0.596 | 0.544 | -0.208 | -0.145 | 0.264 | -0.123 | 0.0061 | -0.0403 | 0.0141 | -0.198 | -0.0992 | -0.0782
COCCOC(=O)N1C(=O)[C@@]2(c3cc(C#CCCO)ccc31)[C@H](C(=O)N1CCc3cc(OC)c(OC)cc3C1)[C@H]1C(=O)O[C@H](c3ccccc3)[C@H](c3ccccc3)N1[C@@H]2c1ccc(O)cc1 | 1.58 | 0.0869 | 0.43 | -0.341 (inactive) | 1.06 | 1.29 | 0.413 | 0.81 | 0.547 | -0.132 | 1.41 | -1.34 | 0.332 | 0.527 | 0.294 | -0.1 | 0.123 | 0.119 | 0.987 | 1.24
COc1ccc(CCNC(=O)[C@@H]2c3ccccc3C(=O)N(C3Cc4ccccc4C3)[C@H]2c2ccc(CO)cc2)cc1 | 0.613 | -0.124 | 0.857 | 0.54 (inactive) | 0.0846 | 0.316 | -0.19 | 0.0595 | -0.337 | 0.832 | 1.35 | -1.14 | 0.0971 | 0.329 | 0.732 | -0.0738 | 0.0856 | -0.417 | 1.24 | 0.134
COC(=O)c1c(CC[C@@H](CO)NC(=O)N[C@@H](C)Cn2cc(C3(O)CCCCC3)nn2)oc(C(C)=O)c1C(=O)OC | 1.35 | -0.0465 | -0.481 | -2.26 (inactive) | 1.2 | 1.25 | 0.763 | 1.27 | 0.892 | -0.216 | 0.921 | -0.418 | 0.703 | 0.685 | -1.53 | -0.0556 | 0.0328 | -0.0211 | 0.666 | 0.431
CN(C)CCCC[C@@H]1NC(=O)[C@H]2C[C@@H](C(=O)NCCCCCNC(=O)CS)[C@@H](c3cccc(OCCO)c3)N2C1=O | 1.12 | -0.144 | 0.61 | 0.515 (inactive) | 0.305 | 0.894 | 0.227 | 0.65 | 0.459 | -0.0899 | 0.586 | -0.556 | -0.0183 | 0.137 | -0.734 | -0.195 | 0.0796 | -0.363 | 0.898 | -0.223
C#CCNC(=O)[C@H](Cc1ccccc1)NC(=O)CCC(=O)O | -0.759 | -0.397 | -0.205 | -0.222 (inactive) | -0.688 | -1.14 | -0.659 | -1.22 | -0.447 | 0.735 | -0.665 | -0.25 | -0.0677 | -1.48 | -0.834 | -0.12 | -0.214 | -0.501 | 0.409 | -0.368
